Among the test systems are HCT-15 colon; HT29 colon; SNB-75 CNS; SNB-19 CNS; U251 CNS; PC-3 prostate; SK-MEL-5 melanoma; UACC-62 melanoma; LOX IMVI melanoma; SK-MEL-28 melanoma; SK-MEL-2 melanoma; SN12C renal; UO-31 renal; TK-10 renal; ACHN renal; CAKI-1 renal; A498 renal; CCRF-CEM leukemia; MOLT-4 leukemia.
Holding throughout (assay): NCI-60 one-dose screen, 48 h (100 = growth as untreated, 0 = no growth, -100 = all killed)
Holding throughout (conditions): 10 µM

The panel holds about 83,000 compounds, 20% with a hit somewhere; the sample as a whole holds those more often.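 Values shown are percent growth following 48 h exposure of cells in 96-well plates to a single concentration of compound; below 10 was considered active.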 Values without a mark were called inactive. Calls of active or inactive are those of the source.

On to `c1ccc(OCCC[P+](c2ccccc2)(c2ccccc2)c2ccccc2)cc1`, for which the growth in the assay on HCT-15 colon is 84.7%; with HT29 colon it was 4.29% (active); with SNB-75 CNS it was -5.17% (active); in the assay with SNB-19 CNS it was 12.7%; with U251 CNS it was 8.33% (active); with PC-3 prostate it was -0.485% (active). For the same molecule, the growth with SK-MEL-5 melanoma is -69.2% (active); in the assay with UACC-62 melanoma, 14.6%; in the assay on LOX IMVI melanoma it was 2.53% (active); in the assay on SK-MEL-28 melanoma it was 26%; in the assay with SK-MEL-2 melanoma it was -11.5% (active); in the assay with SN12C renal it was 10.4%. Moreover, the growth in the assay on UO-31 renal is 63.8%; in the assay on TK-10 renal, 18.1%; in the assay with ACHN renal it was 66%; with CAKI-1 renal it was 76.6%; in the assay on A498 renal it was 12.1%; in the assay with CCRF-CEM leukemia, 1.67% (active). Also, in the assay on MOLT-4 leukemia, the growth is 0.0403% (active).

Consider `Cn1c([N+](=O)[O-])cnc1/C=C1\Oc2ccc(Br)cc2C1=O`, for which the growth with HCT-15 colon was -40.8% (active); in the assay with HT29 colon, -31.4% (active); in the assay on SNB-75 CNS, 8.51% (active); in the assay on SNB-19 CNS, 1.52% (active); in the assay with U251 CNS, -29.6% (active); in the assay with PC-3 prostate, -24.7% (active). For the same molecule, the growth was -89.2% (active) in the assay with SK-MEL-5 melanoma; -73.7% (active) in the assay on UACC-62 melanoma; -52.3% (active) in the assay with LOX IMVI melanoma; -13.7% (active) with SK-MEL-28 melanoma; -49% (active) in the assay with SK-MEL-2 melanoma; -2.34% (active) in the assay with SN12C renal. Further, the growth in the assay with UO-31 renal is -38.4% (active); with TK-10 renal, -33.3% (active); in the assay with ACHN renal, -41.6% (active); with CAKI-1 renal, -21.6% (active); in the assay on A498 renal it was -29.7% (active); in the assay on CCRF-CEM leukemia, 5.39% (active). For the same molecule, the growth with MOLT-4 leukemia was -14.1% (active).

Take `CCCCCCOc1ccc(/C=C/C(=O)c2ccc(B(O)O)cc2)cc1`: the growth was 75.1% in the assay on HCT-15 colon; 74.5% in the assay with HT29 colon; 58.5% in the assay with SNB-75 CNS; 104% with SNB-19 CNS; 77.5% in the assay with U251 CNS; 72.6% in the assay with PC-3 prostate. The growth was 81.4% in the assay on SK-MEL-5 melanoma; 79% in the assay on UACC-62 melanoma; 83.7% in the assay on LOX IMVI melanoma; 106% in the assay with SK-MEL-28 melanoma; 78% in the assay on SK-MEL-2 melanoma; 71.4% with SN12C renal. Besides, the growth in the assay on UO-31 renal was 51.6%; in the assay on TK-10 renal, 85.2%; in the assay on ACHN renal, 89.5%; with CAKI-1 renal, 61.5%; in the assay with A498 renal, 70.4%; in the assay on CCRF-CEM leukemia it was 59.1%. Further, the growth in the assay with MOLT-4 leukemia was 58.3%.

For the molecule `COc1cc(-c2nc3ccccc3[nH]2)ccc1OCC(=O)N=Nc1c(O)[nH]c2ccccc12`, the growth with HCT-15 colon was 99.4%; in the assay with HT29 colon, 91.5%; with SNB-75 CNS, 98.1%; with SNB-19 CNS, 98.4%; in the assay with U251 CNS it was 32.1%; with PC-3 prostate, 64%. The growth in the assay with SK-MEL-5 melanoma was 68.9%; with UACC-62 melanoma, 94.9%; in the assay on LOX IMVI melanoma, 83.4%; in the assay with SK-MEL-28 melanoma, 101%; in the assay on SK-MEL-2 melanoma it was 103%; with SN12C renal it was 83.2%. Moreover, the growth with UO-31 renal was 89.3%; in the assay with TK-10 renal, 136%; in the assay with ACHN renal, 101%; in the assay on CAKI-1 renal, 94.2%; with A498 renal, 95.2%; in the assay on CCRF-CEM leukemia, -25.3% (active). Also, the growth in the assay on MOLT-4 leukemia is 65.9%.

On to `CC(C)C[C@H](NC(=O)CCn1ccc2ccccc2c1=O)B(O)O`, for which the growth was 61.7% with HCT-15 colon; 25.7% in the assay on HT29 colon; 77.8% with SNB-75 CNS; 66.1% in the assay on SNB-19 CNS; 68.2% in the assay on U251 CNS; 56% in the assay with PC-3 prostate. In addition, the growth was 29.1% in the assay on SK-MEL-5 melanoma; 33.3% in the assay with UACC-62 melanoma; 40.6% with LOX IMVI melanoma; 36.9% with SK-MEL-28 melanoma; 63.8% with SK-MEL-2 melanoma; 63.7% in the assay with SN12C renal. The growth in the assay with UO-31 renal is 57.3%; in the assay on TK-10 renal, 12.8%; in the assay with ACHN renal, 28.6%; in the assay with CAKI-1 renal it was 45.6%; in the assay with A498 renal, 7.69% (active); in the assay on CCRF-CEM leukemia, 12%. The growth with MOLT-4 leukemia is 5.52% (active).

As for `CCOC(=O)C1=C(Nc2ccc(OC)cc2)C(N)=NC1=N`, the growth with HCT-15 colon is 22%; with HT29 colon, 11.7%; in the assay on SNB-75 CNS it was 51.9%; in the assay with SNB-19 CNS, 66.8%; in the assay on U251 CNS it was 51.7%; in the assay on PC-3 prostate, 40.5%. The growth was 21.5% in the assay on SK-MEL-5 melanoma; 30.4% in the assay with UACC-62 melanoma; 52% in the assay on LOX IMVI melanoma; 67.3% in the assay on SK-MEL-28 melanoma; 44.6% in the assay on SK-MEL-2 melanoma; 57% in the assay on SN12C renal. The growth in the assay with UO-31 renal is 57.1%; with TK-10 renal, 59.2%; in the assay on ACHN renal it was 46.6%; in the assay with CAKI-1 renal it was 54.6%; in the assay on A498 renal, 6.8% (active); with CCRF-CEM leukemia, 15.8%. The growth in the assay with MOLT-4 leukemia was 26%.

Regarding `CCc1ccc(-c2nnc(COc3ccc(-c4nc5cc(Cl)c(Cl)cc5[nH]4)cc3OC)o2)cc1`, the growth in the assay on HCT-15 colon was 44.9%; with HT29 colon, 62.1%; with SNB-75 CNS, 48.4%; in the assay with SNB-19 CNS, 68.3%; with U251 CNS, 29.1%; in the assay with PC-3 prostate, 52.6%. Further, the growth was 84.9% with SK-MEL-5 melanoma; 78.8% in the assay with UACC-62 melanoma; 43.3% in the assay on LOX IMVI melanoma; 67.1% in the assay with SK-MEL-28 melanoma; 87.8% in the assay on SK-MEL-2 melanoma; 21.9% with SN12C renal. In addition, the growth in the assay on UO-31 renal is 91.1%; in the assay with TK-10 renal, 75.7%; with ACHN renal it was 31%; with CAKI-1 renal, 78.6%; in the assay with A498 renal, 65.2%; with CCRF-CEM leukemia it was 63.5%. Also, in the assay on MOLT-4 leukemia, the growth was 69.8%.

`Cc1cc(OI)c(C(C)C)cc1-c1cc(C(C)C)c(OI)cc1C`: the growth with HCT-15 colon was 105%; in the assay on HT29 colon, 101%; in the assay with SNB-75 CNS it was 107%; in the assay with SNB-19 CNS it was 104%; with U251 CNS it was 103%; in the assay with PC-3 prostate, 98.6%. For the same molecule, the growth in the assay on SK-MEL-5 melanoma was 103%; in the assay with UACC-62 melanoma, 98.7%; in the assay with LOX IMVI melanoma it was 93.4%; in the assay with SK-MEL-28 melanoma, 103%; in the assay with SK-MEL-2 melanoma, 80.7%; with SN12C renal, 101%. In addition, the growth in the assay on UO-31 renal is 83.5%; with TK-10 renal, 97.3%; in the assay with ACHN renal, 96%; in the assay on CAKI-1 renal, 95.1%; in the assay on A498 renal, 85.4%; in the assay with CCRF-CEM leukemia, 98.3%. Moreover, the growth in the assay on MOLT-4 leukemia was 86.8%.

Source of the values: PubChem BioAssay (NCI).
